In PubChem BioAssay (NCATS):
Inconclusive results are not listed. Values without a mark were called inactive. The source made the active and inactive calls. Calls come from the whole dose curve; as a rule, active = well fitted inhibition curve with a large enough effect; inconclusive = small, poorly fitted or top-dose-only effect; inactive = flat fitted curve, though single readings scatter.

These molecules were tested against Ubiquitin carboxyl-terminal hydrolase 1 (Homo sapiens) (UniProt O94782) (assay: Inhibitors of USP1/UAF1: Pilot qHTS (AID 504865; note: nearly all actives have a fitted effect of over 35% in size;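 for activity change, negative = inhibition: rhodamine fluorescence freed from ubiquitin-rhodamine substrate followed over time; top concentration of the series differs between compounds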)). Details: purified USP1/UAF1, Ub-rhodamine cleavage fluorescence; series mostly up to 114 µM; activity change, negative = inhibition: at the top concentration.
Ubiquitin carboxyl-terminal hydrolase 1 (Homo sapiens), sequence (O94782 whole entry, looked up): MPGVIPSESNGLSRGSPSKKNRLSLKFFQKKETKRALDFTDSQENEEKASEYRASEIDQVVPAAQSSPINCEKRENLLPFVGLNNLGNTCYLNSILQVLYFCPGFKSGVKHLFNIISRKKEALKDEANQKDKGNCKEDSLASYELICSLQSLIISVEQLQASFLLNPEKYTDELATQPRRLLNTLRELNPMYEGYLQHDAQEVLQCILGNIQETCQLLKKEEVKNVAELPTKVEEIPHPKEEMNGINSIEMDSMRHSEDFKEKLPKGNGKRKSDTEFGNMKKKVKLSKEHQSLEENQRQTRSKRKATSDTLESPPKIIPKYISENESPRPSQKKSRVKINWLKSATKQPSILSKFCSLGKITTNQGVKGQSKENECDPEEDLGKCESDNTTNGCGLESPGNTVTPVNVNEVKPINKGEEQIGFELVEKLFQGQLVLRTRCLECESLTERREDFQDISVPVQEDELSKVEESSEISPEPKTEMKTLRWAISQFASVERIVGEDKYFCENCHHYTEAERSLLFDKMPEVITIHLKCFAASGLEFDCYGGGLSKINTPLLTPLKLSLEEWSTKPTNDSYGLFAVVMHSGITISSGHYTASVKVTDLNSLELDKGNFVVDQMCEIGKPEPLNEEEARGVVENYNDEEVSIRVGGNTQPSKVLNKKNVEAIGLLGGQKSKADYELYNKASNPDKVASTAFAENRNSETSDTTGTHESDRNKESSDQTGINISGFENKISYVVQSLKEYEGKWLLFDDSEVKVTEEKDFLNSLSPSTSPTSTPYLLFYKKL
Method in brief: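 USP1/UAF1 complex at 1 nM preincubated 15 min at room temperature with compound, then Ub-Rho substrate added at 150 nM final. Fluorescence (480/540 nm) read kinetically in 50 mM HEPES pH 7.8, 0.5 mM EDTA, 1 mM TCEP, 0.1 mg/ml BSA, 0.01% Tween-20.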
% is set by controls: 0 for no effect and ±100 for the full control effect; potency is the fitted concentration of half-maximal effect.

SMILES	activity change, negative = inhibition	Potency
C/C=C/C=N/NC(=O)c1ccncc1	-2.59%	–
CCc1oc2ccccc2c1C(=O)c1cc(I)c(O)c(I)c1	–	39.8 µM (active)
CN(C)CCN1C(=O)c2ccccc2N(C)c2ccccc21	3.73%	–
OCc1ccccn1	-4.76%	–
CCN(CC)CCOC(=O)C1(c2ccccc2)CCCC1	-5.17%	–
Nc1nc(-c2ccccc2)c(Br)c(=O)[nH]1	-4.01%	–
CC(C)(C)NC[C@H](O)COc1cccc2c1CCCC2=O	–	inactive
COc1ccc(-c2cc(C(F)F)nn2-c2ccc(S(N)(=O)=O)cc2)cc1F	-8.17%	–
CN1CCN(c2cc3c(cc2F)c(=O)c(C(=O)O)cn3-c2ccc(F)cc2)CC1	-4.79%	–
CC(C)[N+](C)(C)CC(O)COc1cccc2ccccc12 (centres undefined)	-9.14%	–
N#CCC(=O)NN	-10.5%	–
NC(=S)N/N=C/c1cccnc1	-7.81%	–
COc1ccc(C(=O)c2ccccc2O)c(O)c1	6.04% [at 54.9 µM]	–
NC(=O)C1(N2CCCCC2)CCN(CCCC(=O)c2ccc(F)cc2)CC1	-5.5%	–
